{"source": "ChEMBL document CHEMBL3988442", "about": "“University of Dundee, Small-Polar-MMV Screening Library” (2021)", "biological_target": "T1, Methionyl-tRNA synthetase, putative (Leishmania donovani (strain BPK282A1)) (UniProt E9BF75)", "T1 sequence (whole entry)": "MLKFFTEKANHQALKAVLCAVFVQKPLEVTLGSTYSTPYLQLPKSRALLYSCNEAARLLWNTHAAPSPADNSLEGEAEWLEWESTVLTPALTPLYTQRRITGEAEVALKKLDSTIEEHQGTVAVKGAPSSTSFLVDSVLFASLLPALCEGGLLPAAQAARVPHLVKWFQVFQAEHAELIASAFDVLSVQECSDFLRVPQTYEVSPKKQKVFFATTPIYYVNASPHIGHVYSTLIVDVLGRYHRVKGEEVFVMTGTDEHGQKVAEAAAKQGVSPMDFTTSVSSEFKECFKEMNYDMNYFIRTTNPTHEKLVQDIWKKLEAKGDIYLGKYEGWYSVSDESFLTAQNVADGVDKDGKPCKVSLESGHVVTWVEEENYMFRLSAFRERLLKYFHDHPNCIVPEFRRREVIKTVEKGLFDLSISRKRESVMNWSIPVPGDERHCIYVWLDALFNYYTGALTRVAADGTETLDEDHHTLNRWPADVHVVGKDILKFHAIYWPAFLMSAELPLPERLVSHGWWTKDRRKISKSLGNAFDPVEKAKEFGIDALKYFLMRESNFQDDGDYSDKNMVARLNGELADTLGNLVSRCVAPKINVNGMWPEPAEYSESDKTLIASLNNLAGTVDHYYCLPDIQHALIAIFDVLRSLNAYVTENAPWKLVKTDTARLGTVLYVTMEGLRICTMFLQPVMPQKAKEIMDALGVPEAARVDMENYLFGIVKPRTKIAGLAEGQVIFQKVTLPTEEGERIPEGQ", "experiment": "Leishmania donovani Methionine tRNA synthetase (LdMetRS):v7. Dose response assay", "assay_type": "functional", "set-up": "conc 80 nM, time 150 minutes"}
{"smiles": "COC1CCCCC1Nc1nc(Nc2ccc(F)c(F)c2)nc2c1cnn2C", "note": "(configuration not stated)", "values": [{"measurement": "PXC50", "setting": "BOTTOM 6.09090205, HILLSLOPE 1.180798676, MAX_EFFECT 57.89473684, TOP 61.13511107", "result": 4.92}, {"measurement": "PXC50", "setting": "MAX_EFFECT 49.43396226", "result": "< 4"}, {"measurement": "PXC50", "setting": "MAX_EFFECT 49.87277354", "result": "< 4"}]}
{"smiles": "Cn1ncc2c(NCC3CCOC3)nc(Nc3ccc(F)c(F)c3)nc21", "note": "(configuration not stated)", "values": [{"measurement": "PXC50", "setting": "BOTTOM 0.0, HILLSLOPE 0.829006149, MAX_EFFECT 88.54961832, TOP 100.0", "result": 4.89}, {"measurement": "PXC50", "setting": "BOTTOM 5.170404417, HILLSLOPE 0.914601234, MAX_EFFECT 86.40350877, TOP 102.339634", "result": 4.72}, {"measurement": "PXC50", "setting": "BOTTOM -0.903989981, HILLSLOPE 0.887117975, MAX_EFFECT 86.41509434, TOP 97.82602818", "result": 4.97}]}
{"smiles": "Cn1ncc2c(NCCCn3cnnc3)nc(Nc3ccc(F)c(F)c3)nc21", "values": [{"measurement": "PXC50", "setting": "BOTTOM 1.83375179, HILLSLOPE 0.958532355, MAX_EFFECT 86.4608076, TOP 100.0", "result": 4.67}, {"measurement": "PXC50", "setting": "BOTTOM -0.68283143, HILLSLOPE 0.850398367, MAX_EFFECT 82.59187621, TOP 94.39900943", "result": 4.98}, {"measurement": "PXC50", "setting": "BOTTOM -3.068523854, HILLSLOPE 0.793433763, MAX_EFFECT 81.54506438, TOP 111.1617786", "result": 4.55}]}
{"smiles": "Cn1ncc2c(NCCO)nc(Nc3ccc(O)cc3)nc21", "values": [{"measurement": "PXC50", "setting": "MAX_EFFECT 7.728337237", "result": "< 4"}, {"measurement": "PXC50", "setting": "MAX_EFFECT 8.34914611", "result": "< 4"}, {"measurement": "PXC50", "setting": "MAX_EFFECT 13.02428256", "result": "< 4"}]}
{"smiles": "O=C(CCc1n[nH]c2c1CCCC2)N1C[C@@H]2CC[C@H](C1)N(CC1CC1)C2", "values": [{"measurement": "PXC50", "setting": "BOTTOM 12.11622841, HILLSLOPE 1.527540497, MAX_EFFECT 61.47110333, TOP 100.0", "result": 4.08}, {"measurement": "PXC50", "setting": "BOTTOM -0.508945456, HILLSLOPE 1.017254843, MAX_EFFECT 57.14285714, TOP 100.0", "result": 4.12}, {"measurement": "PXC50", "setting": "BOTTOM -1.441363941, HILLSLOPE 1.01121357, MAX_EFFECT 60.86956522, TOP 100.0", "result": 4.2}]}
{"smiles": "OCCNc1nc(Nc2cccc(F)c2)nc2ccsc12", "values": [{"measurement": "PXC50", "setting": "BOTTOM 3.044431964, HILLSLOPE 0.890140098, MAX_EFFECT 69.62809917, TOP 98.77893837", "result": 4.42}, {"measurement": "PXC50", "setting": "BOTTOM -0.299639933, HILLSLOPE 0.74457476, MAX_EFFECT 65.18375242, TOP 100.0", "result": 4.37}, {"measurement": "PXC50", "setting": "BOTTOM -0.909696564, HILLSLOPE 1.048927528, MAX_EFFECT 68.28193833, TOP 78.21382142", "result": 4.73}]}
{"smiles": "CC(C)c1nc(N2CCC(N3CCCCCC3)CC2)c2cnn(C)c2n1", "values": [{"measurement": "PXC50", "setting": "BOTTOM 1.611649307, HILLSLOPE 1.510978702, MAX_EFFECT 74.4966443, TOP 100.0", "result": 4.28}, {"measurement": "PXC50", "setting": "BOTTOM 2.404981537, HILLSLOPE 1.138566115, MAX_EFFECT 78.47222222, TOP 100.0", "result": 4.48}, {"measurement": "PXC50", "setting": "BOTTOM 5.527995165, HILLSLOPE 1.337567516, MAX_EFFECT 71.57712305, TOP 100.0", "result": 4.24}]}
{"smiles": "CN(c1cccc(F)c1)c1nc(NCCO)c2cnn(C)c2n1", "values": [{"measurement": "PXC50", "setting": "MAX_EFFECT 8.142493639", "result": "< 4"}, {"measurement": "PXC50", "setting": "MAX_EFFECT 9.649122807", "result": "< 4"}, {"measurement": "PXC50", "setting": "MAX_EFFECT 12.83018868", "result": "< 4"}]}
{"smiles": "Cc1ccnc(C2CN(Cc3ccc(-c4ccccc4C(=O)O)o3)C2)n1", "values": [{"measurement": "PXC50", "setting": "BOTTOM 9.249913927, HILLSLOPE 1.102722508, MAX_EFFECT 60.83188908, TOP 100.0", "result": 4.12}, {"measurement": "PXC50", "setting": "BOTTOM 9.895143899, HILLSLOPE 1.447637201, MAX_EFFECT 79.86111111, TOP 100.0", "result": 4.36}, {"measurement": "PXC50", "setting": "BOTTOM 14.75237733, HILLSLOPE 1.939721289, MAX_EFFECT 72.48322148, TOP 100.0", "result": 4.2}]}
{"smiles": "Cn1ncc2c(N3CCOCC3)nc(Nc3ccc(F)c(F)c3)nc21", "values": [{"measurement": "PXC50", "setting": "BOTTOM 9.319609168, HILLSLOPE 1.297043796, MAX_EFFECT 53.57833656, TOP 67.28849304", "result": 5.29}, {"measurement": "PXC50", "setting": "MAX_EFFECT 10.12396694", "result": "< 4"}, {"measurement": "PXC50", "setting": "MAX_EFFECT 42.73127753", "result": "< 4"}]}
{"smiles": "NS(=O)(=O)c1cccnc1Nc1cc(C(=O)N2CCC2)cc(C(F)(F)F)c1", "values": [{"measurement": "PXC50", "setting": "MAX_EFFECT 2.375296912", "result": "< 4"}, {"measurement": "PXC50", "setting": "MAX_EFFECT 5.755395683", "result": "< 4"}, {"measurement": "PXC50", "setting": "MAX_EFFECT -0.429184549", "result": "< 4"}]}
{"smiles": "Cn1ncc2c(NCC(F)F)nc(Nc3ccc(F)c(F)c3)nc21", "values": [{"measurement": "PXC50", "setting": "BOTTOM 1.581546444, HILLSLOPE 1.045254628, MAX_EFFECT 85.66037736, TOP 91.59899261", "result": 5.09}, {"measurement": "PXC50", "setting": "BOTTOM 2.845790401, HILLSLOPE 0.765565912, MAX_EFFECT 91.60305344, TOP 108.0932569", "result": 4.86}, {"measurement": "PXC50", "setting": "BOTTOM 5.50929664, HILLSLOPE 0.80038345, MAX_EFFECT 90.35087719, TOP 108.0671509", "result": 4.81}]}
{"smiles": "COC(=O)c1cnc(Nc2cccc(C(F)(F)F)c2)c(S(N)(=O)=O)c1", "values": [{"measurement": "PXC50", "setting": "MAX_EFFECT 3.50877193", "result": "< 4"}, {"measurement": "PXC50", "setting": "MAX_EFFECT 6.168224299", "result": "< 4"}, {"measurement": "PXC50", "setting": "MAX_EFFECT 6.615776081", "result": "< 4"}]}
{"smiles": "Cn1ncc2c(NCCO)nc(Nc3ccccc3S(N)(=O)=O)nc21", "values": [{"measurement": "PXC50", "setting": "MAX_EFFECT 2.127659574", "result": "< 4"}, {"measurement": "PXC50", "setting": "MAX_EFFECT 3.652968037", "result": "< 4"}, {"measurement": "PXC50", "setting": "MAX_EFFECT 13.39622642", "result": "< 4"}]}
